# B2AR arrestin – recruits beta-arrestin to the human beta2-adrenergic receptor; P07550; beta-arrestin recruitment to beta2AR, cell-based reporter; Potency, µM (doses to about 46.1 µM), for the others: top-dose activation, actives largely listed as activators; hit rate 0.02% among 330,000; AID 492947;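 note: potency is the fitted concentration of half-maximal effect; 0% = DMSO controls and full agonism = EC100 isoproterenol or metaproterenol; nearly all actives have a fitted effect of over 65% in size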
# Target sequence (P07550 whole entry, looked up): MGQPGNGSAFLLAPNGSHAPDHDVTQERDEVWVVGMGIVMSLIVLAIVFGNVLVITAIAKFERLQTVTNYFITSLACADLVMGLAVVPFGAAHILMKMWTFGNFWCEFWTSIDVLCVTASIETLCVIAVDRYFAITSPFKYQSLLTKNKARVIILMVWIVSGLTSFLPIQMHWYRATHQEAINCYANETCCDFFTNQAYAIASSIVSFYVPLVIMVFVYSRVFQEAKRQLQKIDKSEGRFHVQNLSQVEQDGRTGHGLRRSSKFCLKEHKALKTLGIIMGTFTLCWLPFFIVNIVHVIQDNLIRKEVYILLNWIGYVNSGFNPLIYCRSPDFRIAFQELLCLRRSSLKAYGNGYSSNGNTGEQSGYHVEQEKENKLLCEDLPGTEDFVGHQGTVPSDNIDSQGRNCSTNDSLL
# TSHR antag – antagonists of human thyroid stimulating hormone receptor | P16473 | TSHR-expressing cells, TSH-stimulated cAMP HTRF, 2 h; active compounds read low | activity change, negative = inhibition, % at 11.5 µM | hit rate 0.2% among 330,000 | AID 504810;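 active = activity change below a set negative limit, meaning inhibition stronger than a set level, cut at about -70% in these data; inconclusive = activity change between two set negative limits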
#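 Inhibition of cAMP made by TSHR-expressing cells under TSH stimulation (4nM final, EC80; 2 h, 37 deg C) is quantified with a one-step lysis HTRF kit, anti-cAMP cryptate versus cAMP-d2.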
# ELG1 DNA repair – blocks ELG1-dependent DNA repair in HEK293T cells; HEK293T ELG1-luciferase reporter, luminescence, 16 h; DNA damage induced by 5-fluorouridine; Potency, µM (titrated, usually from 46.1 µM), for inactives: at the highest dose activity change, negative = inhibition, usual class: inhibitors; hit rate 2.3% among 330,000; note: potency is the fitted concentration of half-maximal effect; nearly all actives have a fitted effect of over 55% in size
#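 Reporter activity after DNA damage by 5-fluorouridine is monitored. Compound-treated cells incubate 16 hr at 37 °C, then ONE-Glo is added for 30 min before luminescence reading.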
# Gal4-VP16 FLuc – Gal4-VP16 reporter inhibition counter-screen; Drosophila S2 Gal4-VP16 UAS-luciferase, luminescence, 20 h; Potency, µM (top dose mostly 53.6 µM), for inactives: at the highest dose activity, negative = inhibition, hits mostly inhibitors; hit rate 3.5% among 310,000;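 note: Gal4-VP16 expression switched on by copper sulfate through the metallothionein promoter; potency is the fitted concentration of half-maximal effect; nearly all actives have a fitted effect of over 50% in size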
# RORg inh – ROR gamma (mouse) transcription inhibition | P51450 | hit rate 5.4% among 310,000 | Potency, µM (series often up to 53.6 µM), inactives show at the highest dose activity change, negative = inhibition, most hits filed as inhibitors | Drosophila S2 Gal4-RORgamma UAS-luciferase reporter, 20 h; note: potency is the fitted concentration of half-maximal effect; nearly all actives have a fitted effect of over 60% in size
#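 Drosophila Schneider cells stably carrying a metallothionein-driven Gal4 DBD–ROR gamma fusion and a UAS-Photinus luciferase reporter were exposed to compound for 1 hr, then induced with copper sulfate (700 uM final) for 20 hr at ambient temperature before luminescence reading.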
# The depositor's hits bear a star; ? = inconclusive; · = not tested or not shown; [ ] = remark or other dose. An excerpt weighted towards active compounds, which were near 7.5% of everything screened. Unless noted, calls come from the whole dose curve; as a rule, active = well fitted curve in the direction sought with a large enough effect; inconclusive = small, poorly fitted or top-dose-only effect, or another doubt; inactive = no such curve, though single readings can be large; an effect the other way counts as inactive or inconclusive. Unless noted, % is set by controls: 0 for no effect and ±100 for the full control effect.
SMILES,B2AR arrestin,TSHR antag,ELG1 DNA repair,Gal4-VP16 FLuc,RORg inh
CN(C)c1ncnc2c1ncn2C1OC(CO)C(O)C1O (stereo unspecified),0%,-7,?,-1%,13%
CCOc1ccccc1/C=N/n1c(COc2ccccc2)n[nH]c1=S,-1%,-14,14%,?,4.5µM*
O=C1C=C(N2CCOCC2)C2(CCCCC2)O1,0%,1,?,-27%,11µM*
CCC1CCCCN1S(=O)(=O)c1ccc(C(=O)Nc2nnc(-c3cccs3)o2)cc1 (stereo unspecified),-1%,-14,?,0.32µM*,0.32µM*
COc1ccccc1N(CC(=O)NC1CCCC1)S(=O)(=O)c1cccc(C(F)(F)F)c1,0%,-3,6%,·,·
Cc1cccc(C)c1NC(=S)N(CCN1CCCCCC1)Cc1ccco1,0%,7,2%,15%[10 µM],13µM*
CC1(C)Cc2c(sc(NC(=O)c3ccc4ncsc4c3)c2C(N)=O)C(C)(C)N1,0%,1,?,?,?
CC(C)c1ccccc1-n1c(SCC(=O)c2ccc3c(c2)NC(=O)CO3)nc2ccccc2c1=O,0%,7,5.2µM*,7%,2.8µM*
COC(=O)N/N=C/c1ccc(OS(=O)(=O)c2ccc(C)cc2)c(OC)c1,-1%,-29,-19%,-6%,37%
CC1=C/C(=N\NC(=O)c2cccs2)CC(C)(C)C1,0%,-3,-26%,11µM*,6.3µM*
COCC1CCCCN1C(=O)c1ccc2nc(Cc3ccc(OC)c(OC)c3)oc2c1 (stereo unspecified),0%,-13,-14%,-14%,?
O=C(CSCC(=O)Nc1ccccc1)N/N=C/c1c(O)ccc2ccccc12,-1%,-4,?,3.5µM*,1µM*
COc1ccccc1C(=O)NC(=S)/C=C1/N(C)c2ccccc2C1(C)C,0%,2,?,3%,4%
Cc1cccc(-c2cc3nc(C)cc(NCCCN(C)C)n3n2)c1,0%,2,?,·,17%[0.365 µM]
O=[N+]([O-])c1cccc(-c2n[nH]c(=S)n2-c2ccc(Br)cc2)c1,3%,-3,9%,0%,10µM*
COc1cc(C(=O)NCc2ncccc2C)ccc1OC1CCN(C(C)=O)CC1,0%,10,7%,-8%,-14%
Cn1c2ccccc2c2cc(C(=O)NNC(=O)CCl)sc21,0%,-11,?,-28%,14µM*
S=C(NCc1cccs1)Nc1ccccc1Cl,-2%,-4,1%,14µM*,13µM*
O=C1/C(=C/c2cccnc2)Oc2cc(OS(=O)(=O)c3ccc(Cl)cc3)ccc21,0%,-28,15µM*,3%,13%
COc1ccc(S(=O)(=O)N2CCOC2CNC(=O)C(=O)NCCc2ccccc2)cc1 (stereo unspecified),0%,27,21µM*,-4%,20%
O=C(CN1CCOCC1)NNC(=O)c1ccc(Cl)cc1,0%,-8,-1%,·,·
[O-]/C(=C(\C(=S)NCc1ccco1)[n+]1ccccc1)c1ccccc1Br,0%,-1,-10%,10%,22µM*
CC1CC(C)CN(CC(O)COCc2ccccc2)C1 (stereo unspecified),0%,2,1%,2%,-8%
N#Cc1c(N2CCCC2)nc(N)c2c(N)nc(N3CCCC3)cc12,0%,-18,?,-6%,8.9µM*
COc1ccc(O[C@H]2C=C[C@@H](c3ccccc3)O[C@H]2COC(=O)CC/C(C)=N\OC[C@@H](O)[C@H]2O[C@H]3OC(C)(C)O[C@H]3[C@@H]2O)cc1,·,·,·,0%[10 µM],-5%[10 µM]
SMILES,B2AR arrestin,TSHR antag,ELG1 DNA repair,Gal4-VP16 FLuc,RORg inh
CCCN(CCC)CC(O)CN(c1ccccc1)S(=O)(=O)c1ccc(C)cc1 (stereo unspecified),0%,-5,16%,-1%,-4%
NC(=O)C1CCN(c2nc(-c3ccccc3)cs2)CC1,·,2,·,·,·
CN(C)CCCN(C(=O)c1ccc(S(=O)(=O)N(C)Cc2ccccc2)cc1)c1nc2cc3c(cc2s1)OCO3,0%,-24,-7%,?,8.9µM*
S=c1[nH]nc(-c2ccc(Cl)cc2)n1/N=C/c1ccco1,0%,-12,21%,?,3.2µM*
O=c1c(CCc2ccccc2)nc2cnc(Oc3ccccc3)nc2n1C1CC1,·,·,·,1%,32%
Cc1ccc(-n2cc(C(=O)c3ccccc3O)cn2)cc1,0%,-9,?,?,11µM*
CCOc1ccc(OCc2ccc(C(=O)N3CCCC3)o2)cc1,5%,2,12%,-30%,2.5µM*
CCCN1C(=O)c2cc(C(=O)Nc3ccccc3C)ccc2C1Nc1ccccc1C (stereo unspecified),-1%,0,23µM*,1%,7%
Cc1nc(Nc2nc(CSc3nc4ccccc4[nH]3)cc(=O)[nH]2)nc2ccccc12,0%,-23,13µM*,?,?
CCOc1ccccc1NC(=O)CN1C(=O)NC(Cc2c[nH]c3ccccc23)C1=O (stereo unspecified),0%,7,1%,·,·
COc1ccc(NC(=S)NC(=O)c2ccc(Br)o2)cc1,?,-6,?,?,1µM*
COc1ccc(C(=O)N2CCC[C@@]3(CCN(CC(C)C)C3)C2)cc1,·,·,·,-5%,0%
C=CCCCCCCCCc1nc(=S)[nH][nH]1,0%,-4,-7%,-3%,13µM*
CCOC(=O)N1CCN(C(=S)NC(=O)c2cccc(OC)c2)CC1,0%,·,?,·,·
O=c1cc(-c2c(F)c(F)c(F)c(F)c2F)oc2c(F)c(F)c(F)c(F)c12,0%,-76*,?,3.2µM*,2.5µM*
CCC1=NN(C(=O)Cc2ccc([N+](=O)[O-])cc2)C(O)(C(F)(F)F)C1 (stereo unspecified),0%,34,2%,10%,?
CN(C)[C@H]1C(=O)C(C(=O)NCN2CCCC2)=C(O)[C@]2(O)C(=O)C3=C(O)c4c(O)cccc4[C@@](C)(O)[C@H]3C[C@@H]12,·,·,·,1%[17 µM],-19%[2.98 µM]
CCCCCCc1c(C[C@H](N)C(=O)O)o[nH]c1=O,·,·,·,0%,14%
COC(=O)c1ccc(/C=C/c2ccc3cccc(OC)c3n2)cc1,-1%,-14,?,0%,-44%
O=C(COc1ccccc1)Nc1ccccc1F,-1%,-8,?,-9%,-7%
CC(C)c1ccc2oc(-c3cc(N)ccc3O)nc2c1,0%,-5,?,22µM*,10µM*
CC(SC1=NCCS1)C(=O)Nc1nnc(-c2ccc(Br)cc2)s1 (stereo unspecified),0%,0,?,10µM*,8.9µM*
O=C(COc1ccc(Br)cc1)Nc1ccncc1,0%,-16,-21%,?,-22%
O=C(NNC(=S)Nc1ccc(Cl)cc1Cl)c1ccc(N2CCOCC2)c([N+](=O)[O-])c1,0%,-33,6%,?,11µM*
CCCOc1ccccc1NC(=O)/C=C/C(N)=O,0%,-3,4%,4.5µM*,4µM*
C=CCCCCCCCCCBr,·,·,·,1%,3%
Cc1ccc(Cl)cc1Nc1nc(-c2sc(NC(=O)c3ccco3)nc2C)cs1,0%,-2,8.2µM*,-5%,6%
COc1ccccc1C(=O)Nc1nnc(-c2ccc(F)cc2)s1,4%,-7,?,23%,41%
COc1cccc(-c2ccc3ncnc(NCc4cccc(F)c4)c3c2)c1,0%,-27,·,·,·
